The full list was thinned out, with hits kept by preference.
IL1B secr inh – blocks inflammasome-driven IL-1 beta release. THP-1 LPS/ATP IL-1B secretion, AlphaLISA, 16 h; active compounds read low. activity change, % at 57.5 µM. 4.7% of 360,000 active. AID 743279; in the data active = activity change below about -50%; inconclusive = mostly about -30% to -49%
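Secreted IL-1B measured by AlphaLISA bead assay after 16 h compound exposure of THP-1 cells; compounds (final up to 57.5 uM) added 1 h before LPS (250 ng/mL) and ATP (1.25 mM) stimulation; lower signal means less secretion.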
HT1080 IDH1KD tx – kills HT-1080 cells with IDH1 knockdown. HT-1080 IDH1 knockdown viability, ATP luminescence, 48 h. Potency, µM (series often up to 46.1 µM), usual class: cytotoxic. 2% of 360,000 active
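Viability of IDH1-knockdown HT-1080 fibrosarcoma cells was assessed by CellTiter-Glo after 48 h at 37 °C with titrated compound; concentration-effect curves were classified by fit quality and response size.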
TDP1 cell noCPT – qHTS for Inhibitors of human tyrosyl-DNA phosphodiesterase 1 (TDP1): qHTS in cells in absence of CPT; 15% of 420,000 active; AID 686978, 2013; Potency, µM (highest dose often 46.2 µM), actives largely listed as inhibitors; DT40 Tdp1-/- hTDP1 cells, no CPT, ATP luminescence, 48 h; also: nearly all actives have a fitted effect of over 55% in size
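DT40 Tdp1-/-;hTDP1 cells, no CPT (DMSO vehicle only), 400 cells/well; compounds pin-transferred; ≥48 hr, 37 °C; CellTiter-Glo 30 min RT dark, luminescence read.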
TDP1 cell CPT – DT40-hTDP1 cell growth loss with CPT. Potency, µM (top dose mostly 46.2 µM), usual class: inhibitors. AID 686979. chicken DT40 Tdp1-/-;hTDP1 cells + 20 nM CPT, ATP luminescence, 48 h. 12% of 420,000 active; also: nearly all actives have a fitted effect of over 55% in size
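Chicken DT40 Tdp1-/- cells complemented with human TDP1, 400 cells/well, exposed to compounds plus 20 nM camptothecin for at least 48 h at 37 C; viability read as ATP content by CellTiter-Glo luminescence.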
ALOX12 inh – inhibitors of human 12S-lipoxygenase ALOX12 | 1.1% of 580,000 active | P18054 | AID 1671190 | purified 12hLO, xylenol orange hydroperoxide absorbance | Potency, µM (doses to about 108 µM), usual class: inhibitors
Target sequence (P18054 whole entry, looked up): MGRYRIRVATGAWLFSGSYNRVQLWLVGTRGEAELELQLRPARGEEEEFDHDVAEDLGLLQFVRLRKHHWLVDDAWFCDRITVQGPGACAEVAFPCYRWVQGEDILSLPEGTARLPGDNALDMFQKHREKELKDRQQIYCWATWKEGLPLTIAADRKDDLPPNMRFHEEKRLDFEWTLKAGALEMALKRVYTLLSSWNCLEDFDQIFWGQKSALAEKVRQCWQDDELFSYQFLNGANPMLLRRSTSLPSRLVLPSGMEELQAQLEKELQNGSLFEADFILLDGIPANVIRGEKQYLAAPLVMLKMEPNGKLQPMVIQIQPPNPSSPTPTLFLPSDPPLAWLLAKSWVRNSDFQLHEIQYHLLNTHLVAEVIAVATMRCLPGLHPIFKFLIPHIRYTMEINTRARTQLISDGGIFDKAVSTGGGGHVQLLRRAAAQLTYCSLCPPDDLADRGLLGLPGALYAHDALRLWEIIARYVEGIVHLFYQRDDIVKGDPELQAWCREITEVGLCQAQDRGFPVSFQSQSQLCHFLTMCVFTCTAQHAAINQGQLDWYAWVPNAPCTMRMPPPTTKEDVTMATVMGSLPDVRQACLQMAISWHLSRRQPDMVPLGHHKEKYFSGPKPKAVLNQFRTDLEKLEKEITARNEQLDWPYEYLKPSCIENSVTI
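Purified human 12hLO (150 nM final) in 25 mM Hepes, 0.01% Triton X-100, pH 7.0 was preincubated 15 min at room temperature with compound. Then 40 uM arachidonic acid was added, 30 min. Hydroperoxide was read by Fe-XO absorbance ratio 573/405 nm.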
HT1080-NT tox – kills 2HG-producing HT-1080-NT fibrosarcoma cells; AID 686970; 1.6% of 360,000 active; HT-1080-NT fibrosarcoma viability, CellTiter-Glo ATP luminescence, 48 h; Potency, µM (titrated, usually from 46.1 µM), hits mostly cytotoxic;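 also: NT is the 2HG producing partner of a matched IDH1 knockdown line; nearly all actives have a fitted effect of over 55% in size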
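Viability of the 2HG-overproducing fibrosarcoma line after 48 hours of compound exposure at 37 degrees C was determined by luminescence with CellTiter-Glo, and concentration-effect curves were then fitted and categorized.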
Of the large screens only hits and unclear results are named; the others gave an inactive call; ! = not confirmed by another sample. Unless noted, calls follow the shape of the dose curve; as a rule, active = well fitted curve in the direction sought with a large enough effect; inconclusive = small, poorly fitted or top-dose-only effect, or another doubt; inactive = no such curve, though single readings can be large; an effect the other way counts as inactive or inconclusive.

Cn1ccnc1CN1CCCCC1C(=O)Nc1ccc(Oc2cccnc2)cc1 (configuration not stated)	HT1080 IDH1KD tx inconclusive, TDP1 cell noCPT 23µM, TDP1 cell CPT 15µM, HT1080-NT tox inconclusive
CCOC(=O)C1CCCN(C(=O)C2CCN(c3nnc(C)c4c(C)n(-c5ccccc5)nc34)CC2)C1 (configuration not stated)	TDP1 cell noCPT inconclusive, TDP1 cell CPT inconclusive (no result: IL1B secr inh, HT1080 IDH1KD tx, HT1080-NT tox)
CCc1nc2c(OCCC3CCCCC3)cccn2c1N(C)C(=O)c1ccccc1F	IL1B secr inh inconclusive, HT1080 IDH1KD tx inconclusive, TDP1 cell noCPT inconclusive, TDP1 cell CPT inconclusive, HT1080-NT tox inconclusive
COc1cc(C(=O)NC(=S)Nc2ccc3c(c2)C(=O)N(C)C3=O)cc(OC)c1OC	TDP1 cell noCPT 3.7µM, ALOX12 inh inconclusive
C=C(C)c1cccc(C(C)(C)NC(=O)NCc2ccncc2)c1	none
O=C1CC2(CCN(C(=O)COc3ccccc3F)CC2)Oc2ccccc21	TDP1 cell noCPT inconclusive
COc1ccc(CCNC(=O)Cn2cnc3c(cnn3-c3ccccc3Cl)c2=O)cc1OC	TDP1 cell CPT inconclusive
Oc1cc(-c2nc3ccccc3s2)cc2c1OCCN(Cc1cccn1-c1ccccn1)C2	ALOX12 inh inconclusive (no result: IL1B secr inh, HT1080 IDH1KD tx, HT1080-NT tox)
COCCN1C(=O)c2ccccc2C1c1nc2ccccc2[nH]1 (configuration not stated)	none
Clc1ccc(C2C=C(c3ccccc3)Nc3nnnn32)c(Cl)c1 (configuration not stated)	ALOX12 inh 18µM (no result: IL1B secr inh, HT1080 IDH1KD tx, TDP1 cell noCPT, TDP1 cell CPT, HT1080-NT tox)
CCOC(=O)C1(CCOc2ccccc2)CCN(Cc2cc(OC)c3c(c2)OCO3)CC1	IL1B secr inh -61, HT1080 IDH1KD tx 18µM, TDP1 cell noCPT 12µM, TDP1 cell CPT 21µM, HT1080-NT tox 18µM
COc1cc([C@@H]2c3cc4c(cc3C(OC3OC5COC(C)OC5C(O)C3O)C3COC(=O)[C@@H]32)OCO4)cc(OC)c1O (some centres not stated)	TDP1 cell noCPT 0.21µM, TDP1 cell CPT 0.19µM (no result: IL1B secr inh, HT1080 IDH1KD tx, ALOX12 inh, HT1080-NT tox)
CCc1nc2c(OCCOc3ccccc3)cccn2c1N(C)C(=O)C1CC1	TDP1 cell noCPT inconclusive, TDP1 cell CPT 16.4µM (no result: ALOX12 inh)
CCCn1c(=O)c2c(nc(-n3nc(C)c(C)c3C)n2CCOC)n(C)c1=O	none (no result: IL1B secr inh, HT1080 IDH1KD tx, TDP1 cell noCPT, TDP1 cell CPT, HT1080-NT tox)
Brc1ccc(-c2noc(-c3cnccn3)n2)cc1	none (no result: IL1B secr inh, HT1080 IDH1KD tx, TDP1 cell noCPT, TDP1 cell CPT, HT1080-NT tox)
Fc1cccc(Cl)c1CNc1ccc(N2CCCC2)cc1	TDP1 cell noCPT 9.2µM, TDP1 cell CPT 2.3µM, ALOX12 inh 32µM, HT1080-NT tox inconclusive
CCCCOc1ccc(C2CCC(C(C)=O)C(C)C2)cc1 (configuration not stated)	TDP1 cell noCPT 23.1µM, TDP1 cell CPT inconclusive
CC(C)NC[C@H]1COCc2nc3ccccc3n21	none (no result: IL1B secr inh, HT1080 IDH1KD tx, TDP1 cell noCPT, TDP1 cell CPT, HT1080-NT tox)
CCN1C(=O)[C@@H]2[C@@H](c3ccc(-c4ccc(Cl)c(Cl)c4)c(OC)c3)N3CCC[C@@]3(C(=O)OC)[C@@H]2C1=O	TDP1 cell noCPT 9.2µM, TDP1 cell CPT 8.2µM
CC(=O)Oc1ccc(-c2cccc(C(=O)OCC(=O)N(C)c3ccccc3)c2)cc1	TDP1 cell noCPT 23µM, TDP1 cell CPT inconclusive
COc1ccc(NC(=O)CN(C)C(=O)c2cc(-c3ccc(OC)cc3)nc3ccccc23)cc1	IL1B secr inh inconclusive, TDP1 cell noCPT inconclusive, TDP1 cell CPT inconclusive
CCN1C(=O)[C@@H]2[C@@H](c3ccc(SC4CCCCC4)c(OC)c3)N3CCC[C@@]3(C(=O)OC)[C@@H]2C1=O	TDP1 cell noCPT inconclusive, TDP1 cell CPT 23µM, ALOX12 inh inconclusive
Cc1ccc(C)c(NC(=O)N2CC=C(c3c[nH]c4ccccc34)CC2)c1	TDP1 cell noCPT inconclusive, TDP1 cell CPT inconclusive (no result: IL1B secr inh, HT1080 IDH1KD tx, HT1080-NT tox)
CC(C)(C)NC(=O)[C@@H]1C[C@@H]2CCCC[C@@H]2CN1C[C@@H](O)[C@H](Cc1ccccc1)NC(=O)[C@H](CC(N)=O)NC(=O)c1ccc2ccccc2n1	IL1B secr inh -61.0!, HT1080 IDH1KD tx 23.1µM, TDP1 cell noCPT 15µM, TDP1 cell CPT inconclusive, HT1080-NT tox 20.6µM
CCOC(=O)c1c(S(=O)(=O)N2CCC(C(=O)Nc3ccc(F)cc3)CC2)c(C)n(C)c1C	none (no result: IL1B secr inh, HT1080 IDH1KD tx, TDP1 cell noCPT, TDP1 cell CPT, HT1080-NT tox)

Compound activity from PubChem BioAssay.
